# Measured values published in PubChem BioAssay.
# Active and inactive are the calls of the source. Unless noted, no rule for the calls is given here.
# How the values were obtained:
# [1] = system: Wnt5a (protein binding on small-molecule microarray); assay: Wnt5a binders on small-molecule microarray, primary screen, biophysical, 635/667 nm fluorescence (AID 1142); details: 635 nm fluorescence, higher = more signal;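 also: fluorescence read at 667 nm with signal to noise per printed feature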
# [2] = cell viability in Huh7 cells, primary screen, cytotoxicity control for HCV replication inhibitor project, CellTiter-Glo luminescence, basal, 48 h (AID 1143); details: Huh7 HCV replicon, higher = more signal, called active from +8 up or from −8 down;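 also: Huh7 hepatoma cells carrying a hepatitis C replication reporter with no stimulus; test concentration not given here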
# [3] = P. aeruginosa biofilm formation inhibitors, primary screen, PAO1 strain, BacTiter-Glo luminescence, LB-PBS (AID 1144); details: 12 h, higher = more signal
# [4] = CREB reporter modulators without forskolin, primary screen, cell-based, PC12, CRE-LacZ reporter, unstimulated (AID 1145); details: no forskolin, luminescence, 4.5 h, higher = more signal, called active from +8 up or from −8 down
# [5] = CREB reporter modulators under forskolin, primary screen, cell-based, PC12, CRE-LacZ reporter, forskolin-stimulated (AID 1146); details: luminescence, 4.5 h, higher = more signal, called active from +8 up or from −8 down;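 also: PC12 cells with 6xCRE LacZ reporter stimulated by forskolin 10 µM; beta-galactosidase reporter signal reflecting CREB driven transcription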
# [6] = molecular target: Streptavidin (Streptomyces avidinii) (UniProt P22629); assay: streptavidin binders on small-molecule microarray, primary screen, artefact control for SMM compound annotation, biophysical, 635/667 nm fluorescence (AID 1147); details: streptavidin binding, higher = more signal;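 also: signal reflects streptavidin binding to arrayed compounds as a control protein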
# Streptavidin (Streptomyces avidinii), sequence (P22629 whole entry, looked up): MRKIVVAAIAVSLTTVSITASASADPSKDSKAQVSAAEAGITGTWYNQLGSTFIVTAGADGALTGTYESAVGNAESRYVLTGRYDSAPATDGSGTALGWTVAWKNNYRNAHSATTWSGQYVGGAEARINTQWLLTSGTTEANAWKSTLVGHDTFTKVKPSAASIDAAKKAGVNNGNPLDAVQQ
# [7] = small-molecule binders of probe aInhba, primary screen, biochemical, small-molecule microarray, 635/667 nm fluorescence (AID 1148); details: higher = more signal;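 also: score merges 667nm spot fluorescence with signal-to-noise for antibody binding to printed compounds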
# Torsin-1A (Homo sapiens) [8] = molecular target: Torsin-1A (Homo sapiens) (UniProt O14656); assay: torsin A binders from cell lysate, primary screen, small-molecule microarray, wild-type, 635/667 nm (AID 1149); details: COS7 hTOR1A-WT lysate, 635 nm fluorescence, higher = more signal
# Torsin-1A (Homo sapiens), sequence (O14656 whole entry, looked up): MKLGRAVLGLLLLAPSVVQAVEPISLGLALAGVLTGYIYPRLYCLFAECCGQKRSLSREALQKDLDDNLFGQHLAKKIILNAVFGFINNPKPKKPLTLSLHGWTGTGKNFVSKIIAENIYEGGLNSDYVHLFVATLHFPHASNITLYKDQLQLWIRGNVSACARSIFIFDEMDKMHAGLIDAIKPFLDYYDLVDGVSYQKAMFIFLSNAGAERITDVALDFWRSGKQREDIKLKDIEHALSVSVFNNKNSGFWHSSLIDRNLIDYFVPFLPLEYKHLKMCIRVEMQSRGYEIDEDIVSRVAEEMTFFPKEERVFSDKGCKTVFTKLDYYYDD
# Torsin-1A (Homo sapiens) [9] = molecular target: Torsin-1A (Homo sapiens) (UniProt O14656); assay: small-molecule binders of mutant TOR1A in lysate, primary screen, cell lysate, small-molecule microarray, COS7 lysate, 635/667 nm fluorescence (AID 1150); details: COS7 hTOR1A mutant lysate, 635 nm fluorescence, higher = more signal;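 also: score pools 667 nm emission and signal to noise measuring lysate protein binding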
# [10] = system: Sonic hedgehog protein (Shh); assay: small-molecule binders of Shh protein, primary screen, biochemical, small-molecule microarray, 635/667 nm fluorescence (AID 1151); details: small-molecule microarray binding, 635 nm fluorescence; higher = more signal;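 also: Shh protein binding to compounds spotted on small-molecule microarray slides; score combines spot fluorescence intensity with signal-to-noise across triplicate slides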
# [11] = E. coli DRC41 culture turbidity changes, primary screen, E. coli filamentation inducer project, strain DRC41, OD650, 48 h (AID 1152);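 also: E. coli MC1000 strain DRC41 lacking acrAB efflux pump and sulA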; details: E. coli DRC41 (acrAB sulA), higher = more signal, called active from +8 up or from −8 down
# [12] = small-molecule binders of probe aLefty1, primary screen, biochemical, small-molecule microarray, 635/667 nm fluorescence (AID 1153); details: higher = more signal;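 also: score merges spot fluorescence with signal-to-noise ratio from the scanned slide images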
# [13] = PSAC antagonists in infected red cells, primary screen, cell-based, P. falciparum Indochina, OD700, 1 h (AID 1154); details: P. falciparum Indochina infected RBC osmotic lysis, higher = more signal, called active from +8 up or from −8 down
# [14] = PSAC antagonists in infected red cells, primary screen, cell-based, P. falciparum Indochina, OD700, 2 h (AID 1155);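 also: lysis reports solute entry through the parasite surface anion channel PSAC; channel blockers reduce lysis of infected cells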; details: P. falciparum Indochina infected erythrocytes, osmotic lysis OD700; higher = more signal, called active from +8 up or from −8 down
# [15] = osmotic lysis modulators in infected erythrocytes, primary screen, PSAC antagonist project, cell-based, P. falciparum Indochina, OD700, 3 h (AID 1156); details: higher = more signal, called active from +8 up or from −8 down
# [16] = PSAC antagonists in infected red cells, primary screen, cell-based, P. falciparum Indochina, OD700, 18 h (AID 1157); details: P. falciparum Indochina infected erythrocytes, osmotic lysis OD700, 18 h; higher = more signal, called active from +8 up or from −8 down
# [17] = modulators of S6 phosphorylation in cells, primary screen, cell-based, A549, cytoblot, luminescence, serum-stimulated (AID 1158); details: A549 phospho-S6 cytoblot, 5 h, higher = more signal;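 also: serum-stimulated A549 lung adenocarcinoma cells; signal is phosphorylated S6 detected by cytoblot immunostaining with HRP secondary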
# [18] = molecular target: NADPH oxidase 2 (Homo sapiens) (UniProt P04839); assay: NOX2-dependent H2O2 signal modulators, primary screen, NOX inhibitor project, cell-based, HEK293-NOX2, PMA-stimulated, Amplex Red fluorescence (AID 1159); details: 45 min, higher = more signal, called active from +8 up or from −8 down; also: test concentration not given here
# NADPH oxidase 2 (Homo sapiens), sequence (P04839 whole entry, looked up): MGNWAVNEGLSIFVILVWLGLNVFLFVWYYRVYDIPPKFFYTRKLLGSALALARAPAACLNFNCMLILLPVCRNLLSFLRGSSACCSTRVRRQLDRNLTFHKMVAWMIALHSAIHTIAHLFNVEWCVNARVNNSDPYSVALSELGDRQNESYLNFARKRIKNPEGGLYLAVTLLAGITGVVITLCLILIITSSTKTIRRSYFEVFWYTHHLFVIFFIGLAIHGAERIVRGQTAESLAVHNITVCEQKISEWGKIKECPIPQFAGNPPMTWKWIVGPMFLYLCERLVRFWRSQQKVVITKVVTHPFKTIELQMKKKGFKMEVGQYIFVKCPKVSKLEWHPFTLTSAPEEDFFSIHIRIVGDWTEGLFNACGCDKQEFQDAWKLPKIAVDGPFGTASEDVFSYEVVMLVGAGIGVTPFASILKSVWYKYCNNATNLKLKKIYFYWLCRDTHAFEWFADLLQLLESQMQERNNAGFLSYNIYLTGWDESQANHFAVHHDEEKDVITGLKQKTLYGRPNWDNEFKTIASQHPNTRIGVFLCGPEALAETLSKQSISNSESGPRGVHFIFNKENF
# [19] = molecular target: NADPH oxidase 4 (Homo sapiens) (UniProt Q9NPH5); assay: NOX4-dependent H2O2 signal modulators, primary screen, NOX inhibitor project, cell-based, HEK293-NOX4, tetracycline-induced, Amplex Red fluorescence (AID 1160); details: 45 min, higher = more signal, called active from +8 up or from −8 down
# NADPH oxidase 4 (Homo sapiens), sequence (Q9NPH5 whole entry, looked up): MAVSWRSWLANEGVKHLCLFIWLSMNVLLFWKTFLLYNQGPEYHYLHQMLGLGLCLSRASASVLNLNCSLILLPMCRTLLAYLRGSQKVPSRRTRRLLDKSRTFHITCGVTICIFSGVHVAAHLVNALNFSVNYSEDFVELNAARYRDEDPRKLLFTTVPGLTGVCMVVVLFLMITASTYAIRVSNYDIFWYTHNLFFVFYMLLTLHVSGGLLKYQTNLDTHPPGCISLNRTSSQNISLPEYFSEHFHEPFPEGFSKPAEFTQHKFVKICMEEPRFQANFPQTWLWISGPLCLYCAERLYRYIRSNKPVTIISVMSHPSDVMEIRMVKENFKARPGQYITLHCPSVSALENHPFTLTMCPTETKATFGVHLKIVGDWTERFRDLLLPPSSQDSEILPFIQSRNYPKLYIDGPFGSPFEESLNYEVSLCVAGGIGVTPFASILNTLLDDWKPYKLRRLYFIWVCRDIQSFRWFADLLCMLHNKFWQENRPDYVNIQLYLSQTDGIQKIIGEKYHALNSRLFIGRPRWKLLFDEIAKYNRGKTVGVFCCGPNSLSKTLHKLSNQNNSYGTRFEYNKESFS
# [20] = molecular target: NADPH oxidase 5 (Homo sapiens) (UniProt Q96PH1); assay: NOX5-dependent H2O2 signal modulators, primary screen, NOX inhibitor project, cell-based, HEK293-NOX5, Amplex Red fluorescence (AID 1161); details: HEK293-NOX5, ionomycin, 45 min, higher = more signal
# NADPH oxidase 5 (Homo sapiens), sequence (Q96PH1 whole entry, looked up): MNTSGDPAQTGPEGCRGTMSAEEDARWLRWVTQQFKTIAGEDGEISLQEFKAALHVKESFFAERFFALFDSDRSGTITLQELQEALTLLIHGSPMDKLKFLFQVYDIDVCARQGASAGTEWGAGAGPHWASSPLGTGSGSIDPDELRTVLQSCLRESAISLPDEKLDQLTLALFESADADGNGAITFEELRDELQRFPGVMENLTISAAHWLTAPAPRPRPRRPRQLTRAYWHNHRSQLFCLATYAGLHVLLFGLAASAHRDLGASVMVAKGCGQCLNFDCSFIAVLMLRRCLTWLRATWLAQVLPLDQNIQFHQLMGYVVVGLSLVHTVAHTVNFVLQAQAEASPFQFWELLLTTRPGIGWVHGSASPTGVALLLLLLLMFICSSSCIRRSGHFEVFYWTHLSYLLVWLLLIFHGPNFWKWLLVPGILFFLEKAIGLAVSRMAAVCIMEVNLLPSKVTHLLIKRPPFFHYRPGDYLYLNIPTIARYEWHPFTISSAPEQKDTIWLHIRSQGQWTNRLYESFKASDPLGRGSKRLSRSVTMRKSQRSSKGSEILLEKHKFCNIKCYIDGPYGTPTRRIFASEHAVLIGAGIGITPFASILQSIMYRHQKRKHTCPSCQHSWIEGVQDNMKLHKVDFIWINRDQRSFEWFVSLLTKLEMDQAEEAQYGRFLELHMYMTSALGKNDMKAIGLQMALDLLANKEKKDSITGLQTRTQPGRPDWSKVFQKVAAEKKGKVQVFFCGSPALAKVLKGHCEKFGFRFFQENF
Compound,composite z-score [1],z-score [2],z-score [3],z-score [4],z-score [5],composite z-score [6],composite z-score [7],composite z-score (Torsin-1A (Homo sapiens) [8]),composite z-score (Torsin-1A (Homo sapiens) [9]),composite z-score [10],z-score [11],composite z-score [12],z-score [13],z-score [14],z-score [15],z-score [16],z-score [17],z-score [18],z-score [19],z-score [20]
COC(=O)[C@@H]1CC[C@H](C)[C@@H](c2ccc(C)cc2)N1C(=O)c1ccc(C=NOC[C@@H](O)[C@H]2O[C@@H]3OC(C)(C)O[C@@H]3[C@H]2O)cc1,0.0258,0.48 (inactive),-0.0399 (inactive),9.08 (active),0.413 (inactive),0.54,0.31,0.215,0.277,0.241,1.44 (inactive),0.0313,0.465 (inactive),0.364 (inactive),0.107 (inactive),0.342 (inactive),-0.924,0.659 (inactive),0.589 (inactive),0.417
CC(CCN1CCc2nc(-c3ccccc3)c(-c3ccccc3)cc2C1)=NO[C@@H](C)c1cc(-c2c(C)cc(C)cc2C)no1,-0.405,-2.58 (inactive),-0.832 (inactive),2.71 (inactive),-0.426 (inactive),2.15,-0.159,0.199,0.153,-0.387,-1.03 (inactive),-0.0099,-0.0185 (inactive),-0.429 (inactive),1.5 (inactive),-1.37 (inactive),0.831,-0.861 (inactive),-0.901 (inactive),-0.296
CCc1cc2c(nc1CC)CCN(CCC(C)=NOC[C@@H](C)[C@H](OCc1ccccc1)C(C)C)C2,-0.608,-1.09 (inactive),0.241 (inactive),0.387 (inactive),0.113 (inactive),-1.39,-0.302,-0.94,-1.22,-0.267,-0.64 (inactive),-1.28,1.29 (inactive),-2.02 (inactive),0.513 (inactive),-2.16 (inactive),1.35,-2.3 (inactive),-0.642 (inactive),-4.09
CO[C@H]1COC(=O)[C@H](CCSC)NC(=O)CC=C[C@@H](C)[C@H](OC)COC(=O)[C@@H](OCc2ccccc2)C=C[C@@H]1C,0.211,-1.45 (inactive),-0.128 (inactive),-0.0638 (inactive),0.74 (inactive),-0.0966,-0.101,1.78,0.732,1.9,0.319 (inactive),-0.173,0.463 (inactive),0.191 (inactive),1.17 (inactive),0.367 (inactive),-0.378,0.167 (inactive),0.25 (inactive),-0.911
COC(=O)[C@H](C)NC(=O)CCC1CC(OC(=O)NCc2ccc3c(c2)OCO3)CC2(CCCC(COC(=O)NCCCN3CCCC3=O)O2)O1 (stereo not given in full),0.151,-0.849 (inactive),-0.202 (inactive),0.108 (inactive),0.833 (inactive),0.53,0.111,0.447,0.323,0.78,-0.37 (inactive),0.0326,-0.881 (inactive),0.136 (inactive),-0.257 (inactive),-0.169 (inactive),0.0031,1.1 (inactive),-1.51 (inactive),-1.74
O=C1C[C@@H](O)[C@@H](O)[C@@H]2[C@@H]3C(=O)N(c4ccc(F)cc4F)C(=O)[C@@H]3CC[C@H]12,0.0583,-1.24 (inactive),0.0279 (inactive),0.064 (inactive),-0.13 (inactive),0.234,-0.101,0.403,0.302,1.09,-0.706 (inactive),-0.147,-0.0503 (inactive),0.0554 (inactive),-0.737 (inactive),0.06 (inactive),0.0123,1.09 (inactive),0.366 (inactive),-0.158
C=CCOCC1CN2[C@@H](CC[C@@H](C)[C@@H]2c2ccc(Br)cc2)C(=O)O1 (stereo not given in full),-0.234,-0.0112 (inactive),1.1 (inactive),0.829 (inactive),-0.0565 (inactive),0.0804,-0.367,0.318,0.499,0.257,0.298 (inactive),-0.147,0.517 (inactive),0.456 (inactive),-1.14 (inactive),0.247 (inactive),-0.665,0.286 (inactive),-0.604 (inactive),-2.74
O=C(NN=C1C[C@@H](O)[C@@H](O)[C@@H]2[C@@H]3C(=O)N(Cc4ccc5c(c4)OCO5)C(=O)[C@@H]3CC[C@@H]12)OCc1ccccc1,-0.0565,-3.46 (inactive),0.156 (inactive),1.06 (inactive),0.0698 (inactive),0.485,-0.183,0.234,-0.0136,-0.806,-0.989 (inactive),0.184,6.62 (inactive),-0.207 (inactive),0.465 (inactive),-1.85 (inactive),-0.0564,-1.78 (inactive),-1.08 (inactive),-1.39
